Where “and” joins values, the source holds several entries; their conditions need not be identical. Identical values can stand only once. Results filed as inconclusive are left out. Calls of active or inactive are those of the source. Unless noted, calls come from the whole dose curve; as a rule, active = well fitted curve in the direction sought with a large enough effect; inconclusive = small, poorly fitted or top-dose-only effect, or another doubt; inactive = no such curve, though single readings can be large; an effect the other way counts as inactive or inconclusive.
How the values were obtained:
[1] = Cell Viability - BJ (AID 421; calls by dose curve;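 note: potency is the fitted concentration of half-maximal effect; cells exposed to compound for 40 hours at 37 °C before readout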); details: BJ fibroblast viability, qHTS
Procedure, shortened: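 Cytotoxicity as drop in intracellular ATP (CellTiter-Glo, 20 min RT) after 40 hr compound exposure of BJ fibroblasts at 37 °C. Titrations scaled between DMSO and 100 uM tamoxifen, Hill-fitted for AC50.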

[2] = Cell Viability - Mesenchymal (AID 546); details: mesenchymal cells viability, qHTS; series mostly up to 91.7 µM;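 note: cells exposed to compound for 40 hours before reading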
Procedure, shortened: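 Human kidney mesenchymal cells from normal renal glomeruli, 1000 cells/well, rested 5 hr at 37 °C, then treated 40 hr at 37 °C in complete medium. Cellular ATP read by CellTiter-Glo luminescence; AC50 from Hill-equation fits.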

[3] = Cellular Toxicity (caspase-3) HepG2 (AID 654); details: HepG2 caspase-3 activation, luminescence, 0% = DMSO only, 100% = tamoxifen; series mostly up to 92.2 µM;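 note: cells exposed to compound for 16 hours before reading; 0% = DMSO alone and 100% = caspase signal from 100 µM tamoxifen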
Procedure, shortened: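 HepG2 cells (1500/well) were treated 16 h at 37 °C in complete medium, then caspase 3/7 activity was read by Caspase-Glo luminescence. Data were normalized to DMSO and 100 uM tamoxifen; AC50 came from Hill-equation fits of qHTS concentration-response.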

[4] = Cellular Toxicity (caspase-3) HUV-EC-C (AID 656); details: HUV-EC-C cells, caspase-3 activation (apoptosis), vehicle = 0, 100 µM tamoxifen = 100%; series mostly up to 92.2 µM
Procedure, shortened: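 Luminescent caspase-3/7 activation (aminoluciferin substrate cleavage) in HUV-EC-C cells after 16 hr compound exposure, 37°C. Signal normalized to DMSO basal and 100 uM tamoxifen as 100%; AC50 from concentration-response fitted with the Hill equation.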

[5] = Cellular Toxicity (caspase-3) BJ (AID 658); details: BJ fibroblasts, luminescence, normalized: DMSO 0%, staurosporine 100%; series mostly up to 91.7 µM
Procedure, shortened: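 BJ human foreskin fibroblasts, 1000 cells/well, treated 16 hours at 37 °C in complete medium; caspase 3/7 activity by Caspase-Glo luminescence after 1 hr at room temperature. Normalized to DMSO and 10 uM staurosporine; AC50 from Hill fits.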

[6] = Cellular Toxicity (caspase-3) MRC-5 (AID 659); details: MRC-5 cells, luminescence, normalized: DMSO 0%, 10 µM staurosporine 100%; series mostly up to 91.7 µM
Procedure, shortened: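 MRC-5 human normal lung fibroblasts, 1500 cells/well, treated 16 h at 37 °C in complete medium. Caspase 3/7 measured by Caspase-Glo luminescence after 1 h at room temperature. Normalized to DMSO and 10 uM staurosporine; AC50 from Hill fit.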

[7] = Cellular Toxicity (caspase-3) SK-N-SH (AID 661); details: SK-N-SH caspase-3 activation, qHTS; series mostly up to 91.7 µM
Procedure, shortened: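 Human SK-N-SH neuroblastoma cells, 1500/well, were exposed to compounds for 16 hours at 37 °C. Caspase-Glo 3/7 luminescence was normalized to DMSO (basal) and 10 uM staurosporine (100%), and AC50 came from a Hill fit.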

[8] = Cellular Toxicity (caspase-3) Hek293 (AID 664); details: HEK293 caspase-3 activation, DMSO = 0%, 100 µM tamoxifen = 100%; at 92.2 µM (top of the series);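 note: cells exposed to compound for 16 h at 37 °C before readout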
Procedure, shortened: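 HEK293 cells in complete medium treated 16 h at 37 °C, then Caspase-Glo 3/7 luminescence read after 20 min at room temperature. Normalized to DMSO and 100 uM tamoxifen; AC50 from Hill fit of concentration-response.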

[9] = MultiTox-Fluor Cytotoxicity Assay - LYMP1-001 - Dead Cells (AID 946); details: LYMP1-001 lymphoblastoid cells, dead-cell protease fluorescence; series mostly up to 92.2 µM
Procedure, shortened: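 Cytotoxicity as increased dead-cell protease fluorescence (bis-AAF-R110, 485/520 nm), read 60 min after MultiTox-Fluor reagent. Human lymphoblastoid line exposed 16 h; Hill-fitted AC50, with DMSO as 0% and 15 uM tetraoctylammonium bromide as 100%.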

[10] = Cell Viability - LYMP1-002 - Assay at 16 hr (AID 948); details: LYMP1-002 lymphoblastoid cell viability; series mostly up to 92.2 µM;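 note: 0% = DMSO alone and full effect = 92 µM tetraoctylammonium bromide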
Procedure, shortened: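 LYMP1-002 human lymphoblastoid cells, 2500/well; 5 hr 37 C; cpd 16 hr 37 C; CellTiter-Glo 30 min RT; luminescence (ATP). Concentration-response, Hill-fit AC50. Pos ctrl tetraoctylammonium bromide.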

[11] = MultiTox-Fluor Cytotoxicity Assay - LYMP1-002 - Live Cells (AID 955); details: LYMP1-002 lymphoblastoid live-cell protease fluorescence viability; series mostly up to 46.1 µM; note: % is set by controls: 0 for no effect and ±100 for the full control effect
Procedure, shortened: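 Human lymphoblastoid LYMP1-002 cells, 2500/well, treated 16 h at 37 C in complete medium. Live-cell protease activity via GF-AFC fluorescence (Ex/Em 405/510) after 60 min reagent incubation; AC50 from Hill fits.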

[12] = MultiTox-Fluor Cytotoxicity Assay - LYMP1-003 - Dead Cells (AID 961); details: LYMP1-003 lymphoblastoid cells, dead-cell protease fluorescence; series mostly up to 92.2 µM; note: nearly all actives have a fitted effect of over 70% in size
Procedure, shortened: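 Dead-cell protease release, detected as bis-AAF-R110 fluorescence at 485/520 nm, was measured in LYMP1-003 cells after 16 h compound treatment at 37 C. AC50 values came from Hill-modeled qHTS curves normalized to DMSO (0%) and 15 uM tetraoctylammonium bromide (100%).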

[13] = MultiTox-Fluor Cytotoxicity Assay - LYMP1-003 - Live Cells (AID 962); details: LYMP1-003 lymphoblastoid cells, MultiTox-Fluor live-cell protease fluorescence; series mostly up to 92.2 µM;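 note: 0% = DMSO only and full loss = 92 µM tetraoctylammonium bromide; cytotoxic hits lower the live-cell protease signal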
Procedure, shortened: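 LYMP1-003 lymphoblastoid cells, 2500/well in complete medium, treated 16 h at 37 C; live-cell protease cleavage of GF-AFC read by fluorescence (Ex/Em 405/510) after 60 min reagent; AC50 from Hill fits of concentration-response.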

[14] = Cell Viability - LYMP1-003 - Assay at 24 hr (AID 963); details: LYMP1-003 lymphoblastoid cell viability; series mostly up to 92.2 µM;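 note: plate controls were DMSO only for no effect and tetraoctylammonium bromide positive control for full effect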
Procedure, shortened: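 Human lymphoblastoid LYMP1-003 cells, 2500/well, treated 24 h at 37 C in complete medium. Viability read as intracellular ATP by CellTiter-Glo luminescence after 30 min at room temperature; AC50 from Hill-equation fits of qHTS concentration-response.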

[15] = Cell Viability - LYMP2-025 (AID 976); details: LYMP2-025 lymphoblastoid cell viability; series mostly up to 92.2 µM;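 note: plate controls were DMSO only for no effect and tetraoctylammonium bromide control for full effect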
Procedure, shortened: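 Human lymphoblastoid LYMP2-025 cells, 2500/well, exposed 24 h at 37 C in complete medium in 1536-well qHTS. Viability as cellular ATP by CellTiter-Glo luminescence; AC50 from Hill fits of concentration-response data.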

[16] = Cell Viability - LYMP2-026 (AID 989); details: LYMP2-026 lymphoblastoid cell viability, qHTS; series mostly up to 92.2 µM; note: % is set by controls: 0 for no effect and ±100 for the full control effect; nearly all actives have a fitted effect of over 50% in size
Procedure, shortened: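 Human lymphoblastoid LYMP2-026 cells, 2500/well, exposed to compound 24 h at 37 C in complete medium. Viability as intracellular ATP by CellTiter-Glo luminescence; AC50 from Hill fits of qHTS concentration-response.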

[17] = qHTS Assay for Identification of Small Molecule Inducers of Hypoxia Response (AID 2120; active = well fitted curve in the direction sought with a large enough effect in the signal ratio, with a control signal flat, not every such curve was filed as active; the % refers to the signal ratio; note: 0% is about no effect); details: hypoxia response reporter cells, beta-lactamase ratio readout; series mostly up to 104 µM
Procedure, shortened: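 HRE-bla ME-180 cells in Opti-MEM with 0.5% dialyzed FBS, pre-plated 4-5 h, then compound titration for 17 h at 37 degrees Celsius. CCF4 loaded 2.5 h at room temperature; 460/530 nm ratio gave %Activity and AC50 for induction.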

[18] = biological target: Peroxisome proliferator-activated receptor alpha (Homo sapiens) (UniProt Q07869); assay: qHTS assay for small molecule agonists of the peroxisome proliferator-activated receptor alpha (PPARalpha) signaling pathway (AID 651778); details: PathHunter PPARalpha complementation, chemiluminescence, 6 h; stronger effect = higher value; note: % of control where 0% means no effect
Procedure, shortened: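 Enzyme-fragment complementation assay in which ligand-bound PPARalpha translocates and forms an active enzyme that generates chemiluminescence. Cells were plated overnight, exposed to compound for 6 hr at 37 C, and then given detection reagent for 60 min at room temperature.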

[19] = Cell Viability - LYMP2-003 (AID 965); details: LYMP2-003 lymphoblastoid cell viability; series mostly up to 92.2 µM;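 note: cells exposed to compounds for 24 h before reading; 0% = DMSO only and full effect = 92 µM tetraoctylammonium bromide; nearly all actives have a fitted effect of over 50% in size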
Procedure, shortened: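 CellTiter-Glo luminescence (cellular ATP) after 24 h compound exposure at 37 C in complete medium; 2500 cells/well, 5 h settling beforehand. Concentration-response fitted to standard Hill equation for AC50. Tetraoctylammonium bromide served as positive control.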

[20] = Cell Viability - LYMP2-016 (AID 984); details: LYMP2-016 lymphoblastoid cell viability, qHTS; series mostly up to 92.2 µM; note: % is set by controls: 0 for no effect and ±100 for the full control effect; nearly all actives have a fitted effect of over 55% in size
Procedure, shortened: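 qHTS, 1536-well: 2500 LYMP2-016 cells/well, 5 hr 37 C, compound added, 24 hr 37 C, CellTiter-Glo 30 min RT, luminescence. Tetraoctylammonium bromide positive control. AC50 via Hill fit.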

Peroxisome proliferator-activated receptor alpha (Homo sapiens), sequence (Q07869 whole entry, looked up, the tested form may be a part): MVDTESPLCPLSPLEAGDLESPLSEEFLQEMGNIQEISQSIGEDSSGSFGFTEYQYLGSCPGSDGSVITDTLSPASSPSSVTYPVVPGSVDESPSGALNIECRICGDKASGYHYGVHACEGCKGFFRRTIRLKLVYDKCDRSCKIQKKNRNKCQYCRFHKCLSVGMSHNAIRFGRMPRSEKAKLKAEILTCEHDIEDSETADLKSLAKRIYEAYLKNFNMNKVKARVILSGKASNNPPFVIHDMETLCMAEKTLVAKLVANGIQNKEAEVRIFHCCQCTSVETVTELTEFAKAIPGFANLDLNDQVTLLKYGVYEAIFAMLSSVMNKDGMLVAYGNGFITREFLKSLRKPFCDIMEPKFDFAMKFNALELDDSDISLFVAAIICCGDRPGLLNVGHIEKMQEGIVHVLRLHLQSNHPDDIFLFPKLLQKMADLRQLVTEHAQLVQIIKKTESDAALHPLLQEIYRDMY

CN(C)c1ccc(N(C)C)cc1
inactive: Potency [1] > 92 µM | Potency [2] | outcome [3] | outcome [4] | outcome [5] | outcome [6] | Potency [7] | caspase-3 activation [8] -1.04% | outcome [9] | outcome [10] | outcome [11] | Potency [12] | outcome [13] | outcome [14] | Potency [15] | Potency [16] | Potency [17] | max response [18] -4.1%

O=C(O)C(Br)CBr (configuration not stated)
inactive: Potency [1] > 92 µM | Potency [2] | outcome [3] | outcome [4] | outcome [5] | outcome [6] | Potency [7] | caspase-3 activation [8] 1.8% | outcome [9] | outcome [10] | outcome [11] | Potency [12] | outcome [13] | outcome [14] | Potency [19] | Potency [15] | Potency [20] | Potency [16] | Potency [17] | max response [18] 1.03%

Cc1cc(N=Nc2ccccc2C)ccc1N
inactive: Potency [1] > 92 µM | outcome [3] | outcome [4] | outcome [5] | outcome [6] | Potency [7] | caspase-3 activation [8] -5.62% | outcome [9] | outcome [10] | outcome [11] | Potency [12] | outcome [13] | outcome [14] | Potency [19] | Potency [15] | Potency [20] | Potency [16] | Potency [17] | max response [18] -6.65% and -1.39%

— PubChem BioAssay (NCATS)
